Screening results deposited in PubChem by National Center for Advancing Translational Sciences (NCATS).
Nrf2 activator = Nrf2 pathway activation. AREc32 ARE-luciferase reporter (MCF7-derived line), luminescence, 24 h. 410,000 compounds, 0.31% hits. Potency, µM (series often up to 46.1 µM), without a hit: at the top dose activation, usual class: activators; further: potency means the concentration at half of the fitted maximal effect; % of control where 0% means no effect; nearly all actives have a fitted effect of over 65% in size
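Nrf2 activation is followed as ARE-luciferase induction in the AREc32 line after one day of compound treatment; luminescence is read with Steady-Glo.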
Nrf2 block = inhibitors of Nrf2 signaling | A549 ARE-Fluc reporter, luciferase luminescence, 18-24 h | Potency, µM (titrated, usually from 46 µM), for inactives: top-dose activity change, negative = inhibition, usual class: inhibitors | 360,000 compounds, 2.1% hits | AID 504444; further: potency means the concentration at half of the fitted maximal effect; on the % scale 0 is the no-effect control and ±100 the full control effect; nearly all actives have a fitted effect of over 60% in size
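Concentration-response testing used A549 ARE_Fluc cells at 5000 cells/well. Following an 18-24 h compound incubation, viability was read by fluorescence (Ex 405/Em 525) and luciferase output by luminescence.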
A549 tox = kills or reduces viability of A549 cells in Nrf2 counter-screen | Potency, µM (highest dose often 46 µM), for the others: at the highest dose activity change, negative = cytotoxicity, hits mostly inhibitors | 390,000 compounds, 0.16% hits | A549 ARE-Fluc cells, CellTiter-Fluor viability, 18-24 h | AID 504648; further: potency means the concentration at half of the fitted maximal effect; on the % scale 0 is the no-effect control and ±100 the full control effect
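A549 ARE-Fluc cells in 5% FBS OPTI-MEM, 5000 cells/well, rested 2 h then exposed to compounds in concentration-response for 18-24 h at 37 °C. Viability by CellTiter-Fluor fluorescence (Ex 405/Em 525) after 30 min; luciferase luminescence (BugLite, 15 min, RT) read afterwards.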
TCR act = T cell receptor activation; primary human leukocytes, anti-CD3, IL-2 HTRF, 48 h; Potency, µM (highest dose often 9.22 µM), for inactives: at the top dose activation of IL-2 secretion, actives largely listed as activators; 330,000 tested, under 10 active; AID 504894; further: % of control where 0% means no effect
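HTRF read-out of IL-2 secretion: europium cryptate donor excited at 320nm, d2 acceptor emission at 665nm. Cells were primary human leukocytes incubated 48 hr with compounds and a-CD3 beads, supplying TCR signal only.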
AT treatment = potential ataxia-telangiectasia treatment. F2112 A-T fibroblasts, KAP-1 phosphorylation AlphaLISA; neocarzinostatin DNA damage 30 min before lysis. Potency, µM (top dose mostly 57.5 µM), for the others: top-dose activation, most hits filed as activators. 320,000 compounds, 0.19% hits. AID 485349; further: potency means the concentration at half of the fitted maximal effect; % of control where 0% means no effect; nearly all actives have a fitted effect of over 45% in size
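hTERT-immortalized A-T patient fibroblasts (F2112), 500 cells/well in OPTI-MEM, 1% FBS, got compounds for 60 min, then NCS for 30 min at 37C. Lysates were then assayed for phospho-KAP-1 by AlphaLISA (anti-pKAP1 donor, anti-KAP1 acceptor beads), 6 hr at 25C.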
CCT modulator = cytosolic chaperonin activity modulation | activity change, % (no concentration beside the values), hits read low | AID 651819 | purified chaperonin ATPase assay, HTRF ADP detection, 30 min | 360,000 compounds, 0.3% hits; in the data active means activity change below about -30%; further: on the % scale 0 is the no-effect control and ±100 the full control effect
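TRiC at 40 or 20 nM final (batch-dependent) in 30 mM Tris pH 7.4, 100 mM KCl, 5 mM MgCl2, 1 mM DTT, with compound at single 76 uM and 10 uM ATP, 30 min at 37 deg C. ADP detected by HTRF Transcreener, 665/615 ratio.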
* = called active by the depositor; ? = inconclusive; nt = no result given; [ ] = another dose, or the depositor's remark. Hits are enriched below; roughly 2.6% of the tested compounds scored in any of these assays. Unless noted, the call rests on the fitted dose curve; in most records, active means well fitted curve in the direction sought with a large enough effect; inconclusive means small, poorly fitted or top-dose-only effect, or another doubt; inactive means no such curve, though single readings can be large; an effect the other way counts as inactive or inconclusive.

SMILES	Nrf2 activator	Nrf2 block	A549 tox	TCR act	AT treatment	CCT modulator
COc1ccc(-c2cn3c(n2)sc2cc(C(=O)NCc4ccccc4)ccc23)cc1	6%	7%	-7%	nt	nt	nt
Cc1cc(C)n2nc(SCC#N)nc2n1	0%	12%	0%	-1%[46.1 µM]	2%	0
CC(CCc1ccccc1)NS(=O)(=O)c1ccccc1F (stereo not given)	-1%	-15%	-3%	1%	-1%	0
COc1ccc(C(=O)Nc2nnc(-c3ccc(F)cc3)s2)c(OC)c1	0%	16µM*	-1%	-4%	-8%	-3
COc1cc(OC)c(OC)cc1/C=C1/Cc2ccccc2C1=O	5.6µM*	3%	16%	2%	-13%	2
O=C(c1ccc2ccccc2c1O)N1CCCCC1	6%	nt	nt	nt	nt	-2
COc1ccc(OCC(=O)N/N=C2\CCCc3ccccc32)cc1	3%	3%	8%	2%[46.1 µM]	-2%	1
COc1ccc(C2SCC(=O)N2CCc2ccc(OC)c(OC)c2)cc1 (stereo not given)	0%	23µM*	-14%	-7%	2%	-2
CC(OC(=O)c1cccc(NS(C)(=O)=O)c1)C(=O)Nc1ccc2c(c1)OCO2 (stereo not given)	0%	23µM*	-6%	-1%	-2%	-1
CC(NC(=O)COC(=O)/C=C/c1ccco1)c1ccccc1 (stereo not given)	13µM*	16%	-9%	8%	0%	1
CCOC(=O)c1[nH]nc(-c2c(O)cc(C)cc2O)c1-c1csc(C)n1	0%	9%	0%	0%	nt	0
S=C(NCC1CCCO1)N1CCN(c2cccc(Cl)c2)CC1 (stereo not given)	0%	21µM*	-1%	5%	2%	2
COc1cccc(NC(=O)CCN2CCN(CCO)CC2)c1	-1%	9%	1%	nt	nt	nt
COc1ccc(-c2nc(NC(=O)c3cc(C(C)(C)C)nn3C)sc2C)cc1	0%	18µM*	?	5%	-16%	0
CCC(=O)NC(=S)Nc1cccc(Cl)c1N1CCCCC1	6%	nt	8%	-10%	35µM*	2
COc1ccccc1C(=O)NC(=S)Nc1ccc(N2CCN(C(=O)c3ccco3)CC2)cc1	-1%	21µM*	-17%	-2%	15%	-1
Cc1ccc2nc(-c3cccc(-c4nc5ccc(C)cc5o4)n3)oc2c1	nt	5%	-1%	nt	nt	nt
CC(C)(C)c1ccc(C(=O)Nc2nnc(SCC(=O)NCC3CCCO3)s2)cc1 (stereo not given)	0%	10µM*	-10%	-6%	7%	-2
O=C(Nc1nc(-c2cc(F)ccc2F)cs1)C1=NN(c2ccccc2)C(=O)CC1	11%	8%	-1%	4%	5%	-2
NC(=O)C1CCN(C(=O)c2ccc3ncsc3c2)CC1	-1%	nt	nt	nt	nt	-2
O=[N+]([O-])c1ccc(N2CCN(C(=S)Nc3ccc(F)cc3F)CC2)cc1	3%	23µM*	?	-19%	-6%	-2
CCOc1ccc(NC(=O)CSc2nc3ccccc3c(=O)n2CCC(=O)NC2CCCCC2)cc1	0%	nt	11%	nt	nt	nt
CN(NS(=O)(=O)c1ccc(Br)cc1)c1nc(C(F)(F)F)nc2ccccc12	2%	21µM*	?	-6%	5%	-9
O=C(Nc1ccn(-c2ccccc2)n1)c1ccc(Cl)cc1	4%	-4%	5%	-12%	-9%	-2
Cc1noc(CN(C)c2ncnc3ccc(-c4ccc5c(c4)OCO5)cc23)n1	nt	10%	4%	nt	nt	nt
SMILES	Nrf2 activator	Nrf2 block	A549 tox	TCR act	AT treatment	CCT modulator
Cc1ccc(S(=O)(=O)NCCC(=O)Nc2cc(S(=O)(=O)N(C)C)ccc2C)cc1C	-1%	7.3µM*	0%	10%	-11%	2
Nc1c(C(=O)O)ccc2c1C(=O)c1ccccc1C2=O	1%	-3%	18µM*	-3%	-24%	3
COc1cccc(N=C2SC(C(=O)Nc3ccc(F)cc3)CC(=O)N2C)c1 (stereo not given)	0%	21µM*	?	6%	4%	1
NC(=O)C1CCN(C(=O)CN2C(=O)c3ccccc3S2(=O)=O)CC1	0%	17%	0%	7%	-1%	-41*
COc1ccc(N2CCN(C(=O)CSc3nnnn3-c3ccc4c(c3)OCCO4)CC2)cc1	1%	16µM*	-2%	4%	5%	-2
O=[N+]([O-])c1cc(-c2nc(-c3ccccc3)no2)ccc1N1CCOCC1	7%	23µM*	0%	nt	nt	nt
CN(C)S(=O)(=O)c1ccc(C(=O)Nc2nnc(-c3cccs3)o2)cc1	1%	?	-4%	9%	-4%	1
CC(=O)Nc1cc(O)c2nonc2c1O	nt	21µM*	6.5µM*	nt	nt	nt
CCOc1ccc(C(=O)Nc2nnc(SCc3cc(=O)n4ccccc4n3)s2)cc1	-1%	nt	-4%	nt	nt	nt
Cc1ccc(OCc2ccc(C(=O)NCC3CCCO3)cc2)cc1C (stereo not given)	2%	?	7%	-13%	8%	-2
COc1ccc(C(=O)C[n+]2ccc3c(c2)nc(-c2ccccc2)n3C)cc1	0%	3%	-2%	3%	7%	-36*
CCOC(=O)C1CCCN(C(=O)c2ccccc2NC(=O)C2=C(C)OCCS2)C1 (stereo not given)	-1%	2%	1%	1%	-4%	-1
Cc1cccc(NC(=S)/N=C(\N)Nc2nc(C)c3cc(C)ccc3n2)c1	2%	12%	?	-10%[46.1 µM]	-1%	-4
COc1ccc(-c2nc(C(N)=O)c3[nH]c(=O)n(-c4cccc(Cl)c4)c3n2)cc1OC	4%	26µM*	?	0%	0%	1
Cc1cc(C)c(-n2nnnc2SCC(=O)c2cccs2)c(C)c1	4%	?	3%	6%	0%	0
Cc1cccc2c1OCC/C2=N\NC(=O)COc1ccccc1	4%	nt	-6%	-1%	7%	-32*
CCc1cccc(-n2nnc(-c3nc(-c4ccccc4Cl)no3)c2N)c1	1%	24%	6%	nt	nt	nt
